This note sets out measurements from PubChem BioAssay (Tox21).

Test [1] is described as follows: qHTS assay to identify small molecule antagonists of the thyroid receptor (TR) signaling pathway (AID 743065; active means well fitted curve in the direction sought with a large enough effect in the repeat runs; an effect the other way counts as inactive or inconclusive; further: series mostly up to about 70 µM; nearly all actives have a fitted effect of over 55% in size). In a few lines: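 Antagonism measured as loss of luciferase signal in GH3 cells stably carrying a TRE-luciferase reporter, co-treated with compound and T3 (1 nM final) for 23.5 h at 37 C. Viability was read in the same well by CellTiter-Fluor.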
Test [2] relates to thyroid hormone receptor (rat, GH3 cells). As to the kind of experiment: qHTS assay to identify small molecule agonists of the thyroid receptor (TR) signaling pathway (AID 743066). In general terms: qHTS replaces the single test concentration by a dilution series.
The target of test [3] is Estrogen receptor (Homo sapiens) (UniProt P03372). As to the kind of experiment: qHTS assay to identify small molecule antagonists of the estrogen receptor alpha (ER-alpha) signaling pathway (AID 743069; active means well fitted curve in the direction sought with a large enough effect in the signal ratio in the repeat runs, not every such curve was filed as active; the % refers to the signal ratio; further: potency means the concentration at half of the fitted maximal effect). In a few lines:
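Antagonist mode: compounds in DMSO were co-added with 17beta-estradiol to ER-alpha-bla HEK293 cells (2% charcoal-stripped serum) and left 18 h at 37C. Reporter inhibition was measured as FRET fluorescence after 2 h LiveBLAzer substrate at room temperature.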

Test [4] is described as follows: qHTS assay to identify small molecule antagonists of the estrogen receptor alpha (ER-alpha) signaling pathway - cell viability counter screen (AID 743074).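 Further: HEK293 cells carrying ER-alpha-UAS-bla reporter stimulated with 17beta-estradiol; nearly all actives have a fitted effect of over 45% in size.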
Test [5] concerns the target Estrogen receptor (Homo sapiens) (UniProt P03372). In words: qHTS assay to identify small molecule agonists of the estrogen receptor alpha (ER-alpha) signaling pathway (AID 743075).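 Further: HEK293 GripTite cells with ER-alpha and UAS-driven beta-lactamase reporter.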
For test [6] the target is unchanged. In words: qHTS assay to identify small molecule agonists of the estrogen receptor alpha (ER-alpha) signaling pathway using the BG1 cell line (AID 743079; active means well fitted curve in the direction sought with a large enough effect in the repeat runs; an effect the other way counts as inactive or inconclusive; further: nearly all actives have a fitted effect of over 20% in size; further: potency means the concentration at half of the fitted maximal effect).
Test [7] in a line: qHTS assay to identify small molecule antagonists of the estrogen receptor alpha (ER-alpha) signaling pathway using the BG1 cell line (AID 743080).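 Further: BG1 cells stimulated with 17beta-estradiol alongside compound; series mostly up to about 70 µM; nearly all actives have a fitted effect of over 25% in size.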 In a few lines: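 Seeding, 24 h rest, compound transfer from DMSO, 17beta-estradiol addition, 21.5 h incubation, CellTiter-Fluor (30 min, 37 C), then ONE-Glo (30 min, room temperature): this sequence was run on BG1-Luc-4E2 reporter cells.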

A further test has as its target Aromatase (Homo sapiens) (UniProt P11511). As to the kind of experiment: qHTS assay to identify aromatase inhibitors (AID 743083; active means well fitted curve in the direction sought with a large enough effect in the repeat runs; an effect the other way counts as inactive or inconclusive; further: series mostly up to about 70 µM; nearly all actives have a fitted effect of over 55% in size).
Test [8] is described as follows: qHTS assay to identify small molecule antagonists of the estrogen receptor alpha (ER-alpha) signaling pathway using the BG1 cell line - cell viability counter screen (AID 743081; active means well fitted curve in the direction sought with a large enough effect in the repeat runs; an effect the other way counts as inactive or inconclusive;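 further: compound given together with 17beta-estradiol as the ER stimulus; series mostly up to about 70 µM; nearly all actives have a fitted effect of over 45% in size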).

Records with an inconclusive call do not appear. Values without a mark were called inactive. Active and inactive are the calls of the source. Unless noted, the call rests on the fitted dose curve.

Chain of Aromatase (Homo sapiens) (P11511 whole entry, looked up): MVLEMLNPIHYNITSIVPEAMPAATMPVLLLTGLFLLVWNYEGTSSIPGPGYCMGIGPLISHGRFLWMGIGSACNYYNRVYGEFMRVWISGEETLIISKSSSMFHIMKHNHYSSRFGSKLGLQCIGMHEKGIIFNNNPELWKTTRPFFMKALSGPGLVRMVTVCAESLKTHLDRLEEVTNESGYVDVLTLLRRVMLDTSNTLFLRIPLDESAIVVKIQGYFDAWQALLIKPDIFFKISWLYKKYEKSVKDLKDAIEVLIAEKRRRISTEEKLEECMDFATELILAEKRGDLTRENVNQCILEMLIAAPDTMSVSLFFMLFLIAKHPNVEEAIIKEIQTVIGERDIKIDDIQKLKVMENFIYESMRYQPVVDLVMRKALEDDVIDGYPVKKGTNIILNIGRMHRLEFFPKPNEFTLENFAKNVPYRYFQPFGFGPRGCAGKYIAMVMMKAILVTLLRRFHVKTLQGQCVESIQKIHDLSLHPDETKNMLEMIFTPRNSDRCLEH
Chain of Estrogen receptor (Homo sapiens) (P03372 whole entry, looked up): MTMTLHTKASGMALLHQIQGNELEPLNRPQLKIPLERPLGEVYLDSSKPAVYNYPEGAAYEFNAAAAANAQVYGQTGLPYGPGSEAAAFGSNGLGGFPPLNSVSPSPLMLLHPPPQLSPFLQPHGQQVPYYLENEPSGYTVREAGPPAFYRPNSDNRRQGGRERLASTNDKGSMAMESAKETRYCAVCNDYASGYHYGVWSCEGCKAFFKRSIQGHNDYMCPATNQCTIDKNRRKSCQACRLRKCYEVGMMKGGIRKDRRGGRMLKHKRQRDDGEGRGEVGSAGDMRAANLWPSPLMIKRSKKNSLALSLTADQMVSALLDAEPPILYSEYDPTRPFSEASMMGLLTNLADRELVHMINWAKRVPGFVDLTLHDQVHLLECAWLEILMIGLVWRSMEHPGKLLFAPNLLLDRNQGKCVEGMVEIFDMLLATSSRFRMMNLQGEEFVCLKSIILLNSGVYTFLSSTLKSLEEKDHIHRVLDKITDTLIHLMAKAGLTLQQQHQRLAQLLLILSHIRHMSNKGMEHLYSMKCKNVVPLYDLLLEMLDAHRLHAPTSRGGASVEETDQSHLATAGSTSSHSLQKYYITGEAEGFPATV

Turning to `COc1cc([N+](=O)[O-])ccc1N`, the Potency result in [1], in test [2], in [4], in [5] and in [6] was “inactive” throughout. In addition, in test [3], the Potency was 6.92 µM [inhibitor] (active). Besides, the result (in [7]; with Aromatase (Homo sapiens)) was inactive.

On to `NC(=O)NNC(N)=O`, for which the Potency entry in test [1], in test [2], in test [3], in test [4], in [5] and in test [6] was “inactive” in each case. Further, the outcome (in test [7]; in [8]; with Aromatase (Homo sapiens)) was inactive.

In the case of `Cc1nc(C)nc(N2C[C@@H](C)N(c3ccnc([C@@H](C)O)n3)[C@@H](C)C2)n1`, the Potency entry in test [1], in test [2], in test [3], in test [4], in test [5] and in test [6] was “inactive” in each case. The molecule was called inactive (in test [7]; in test [8]; with Aromatase (Homo sapiens)).

On to `Nc1ccc(/C=C/c2ccc(N)cc2S(=O)(=O)O)c(S(=O)(=O)O)c1`, for which the Potency entry in test [1], in [2], in [3], in test [4], in [5] and in [6] was “inactive” each time. Moreover, the result (in test [7]; in [8]; with Aromatase (Homo sapiens)) was inactive.

`CCCCCC(=O)OCC`: the Potency result in test [1], in test [2], in test [3], in test [4], in [5] and in [6] was “inactive” in each case. In addition, the result (in test [7]; in test [8]; with Aromatase (Homo sapiens)) was inactive.

As to `COc1ccc(OC)c(NC(=O)CC(C)=O)c1`, the Potency entry in test [1], in [2] and in test [4] was “inactive” throughout. In addition, in [8], the molecule was called inactive.

On to `Cc1cccc(NC(=S)N(C)C)c1`, for which the Potency entry in test [1], in test [2] and in test [4] was “inactive” throughout. In addition, the call in test [8] was inactive.

Take `CC(C)SCc1ccco1`: the Potency result in test [1], in test [2], in test [3], in test [4], in test [5] and in [6] was “inactive” throughout. The call (in [7]; in test [8]; with Aromatase (Homo sapiens)) was inactive.

As for `CC(=O)OC(C(=O)c1ccccc1)c1ccccc1` (stereo unspecified), the Potency entry in test [1], in test [2], in test [3], in test [4] and in [5] was “inactive” each time. In addition, the molecule was called inactive (in [7]; in test [8]; with Aromatase (Homo sapiens)).

Regarding `CCCCCCCCCCCCCC(=O)OC`, the Potency entry in test [1], in test [2], in [3], in [4], in test [5] and in test [6] was “inactive” each time. Besides, the result (in test [7]; in test [8]; with Aromatase (Homo sapiens)) was inactive.

For `CC(C)=CC(C)(C)C`, the Potency result in [1], in test [2] and in test [4] was “inactive” in each case. Further, the result in test [8] was inactive.

Take `Cc1c(C(C)C)c(=O)n(-c2ccccc2)n1C`: the Potency result in [1], in test [2], in test [3], in test [4], in test [5] and in test [6] was “inactive” in each case. Also, the molecule was called inactive (in test [7]; in test [8]; in the test with Aromatase (Homo sapiens)).

As to `CCCCOC(=O)[C@@H](C)Oc1ccc(Oc2ccc(C(F)(F)F)cn2)cc1`, the Potency entry in [1], in test [2], in test [4] and in test [5] was “inactive” each time. Further, the Potency in [6] is 61.5 µM (active). In addition, the molecule was called inactive in test [7] and in test [8].

With `CC(Cl)COP(=O)(OCC(C)Cl)OCC(C)Cl` (stereo unspecified), the Potency result in test [1], in test [2], in [3], in test [4], in test [5] and in [6] was “inactive” each time. The outcome (in test [7]; in test [8]; with Aromatase (Homo sapiens)) was inactive.

Take `CC(=O)Nc1ncc([N+](=O)[O-])s1`: the Potency result in test [1], in [2], in test [3], in test [4], in test [5] and in test [6] was “inactive” each time. Further, the call (in [7]; in test [8]; with Aromatase (Homo sapiens)) was inactive.

With `O=c1[nH]c(=O)c2[nH]c(=O)[nH]c2[nH]1`, the Potency result in test [1], in test [2], in test [3], in test [4], in test [5] and in [6] was “inactive” in each case. The outcome (in test [7]; in test [8]; with Aromatase (Homo sapiens)) was inactive.

In the case of `CCC(C)N` (stereo unspecified), the Potency entry in test [1], in [2], in [3], in test [4], in [5] and in test [6] was “inactive” throughout. In addition, the molecule was classed as inactive (in test [7]; in [8]; with Aromatase (Homo sapiens)).

For the molecule `Nc1ccnc(=O)[nH]1`, the Potency result in [1], in test [2], in test [3], in [4], in test [5] and in [6] was “inactive” in each case. Moreover, the call (in test [7]; in [8]; in the test with Aromatase (Homo sapiens)) was inactive.

As to `CC(=O)Nc1ccc(C)cc1`, the Potency result in [1], in test [2], in test [3], in [4] and in test [5] was “inactive” each time. The result (in test [7]; in [8]; in the test with Aromatase (Homo sapiens)) was inactive.
